# Laboratory results: PubChem BioAssay
# Unmarked numbers belong to inactive results. The list shows a part of the results. Activity calls are given as the source filed them.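 The calls were made as follows, unless noted: active = inhibition above the hit cutoff set in the earlier primary screen (cut at about 27% in these data); inactive = the rest.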
# What was measured:
# [1] = biological target: Protein phosphatase methylesterase 1 (Homo sapiens) (UniProt Q9Y570); assay: human PME-1 methylesterase inhibition confirmation – biochemical, fluorescence polarization, FP-Rh probe, triplicate (AID 2171); conditions: recombinant PME-1, FP-Rh probe fluorescence polarization; at 5.9 µM; active compounds read high;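 also: 0% = enzyme with DMSO and 100% = wells lacking PME-1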
# Sequence of Protein phosphatase methylesterase 1 (Homo sapiens) (Q9Y570 whole entry, looked up, the tested form may be a part): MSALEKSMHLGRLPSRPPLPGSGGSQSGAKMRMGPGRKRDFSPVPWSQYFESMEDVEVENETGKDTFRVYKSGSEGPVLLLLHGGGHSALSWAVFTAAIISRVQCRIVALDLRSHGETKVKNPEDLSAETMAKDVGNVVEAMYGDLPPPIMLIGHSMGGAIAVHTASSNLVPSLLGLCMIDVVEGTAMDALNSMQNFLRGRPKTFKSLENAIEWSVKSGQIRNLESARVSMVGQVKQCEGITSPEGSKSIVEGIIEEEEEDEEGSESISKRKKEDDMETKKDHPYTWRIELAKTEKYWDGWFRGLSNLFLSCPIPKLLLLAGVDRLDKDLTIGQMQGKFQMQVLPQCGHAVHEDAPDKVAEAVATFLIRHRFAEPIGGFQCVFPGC
# [2] = biological target: Nuclear receptor coactivator 3 (Homo sapiens) (UniProt Q9Y6Q9); assay: NCOA3 GAL4-fusion reporter inhibition – cell-based, luminescence, quadruplicate, confirmation (AID 588792;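 active = mean inhibition over 43.08%, the solvent-only control mean plus 3 SD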;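 also: 0% = DMSO treated cells and 100% = gossypol at 36 µM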); conditions: HEK293 GAL4-SRC3 luciferase reporter, at 3.6 µM, active compounds read high
# [3] = system: transactivating tegument protein VP16 (Human herpesvirus 1), Gal4-VP16 luciferase reporter; assay: repression of VP16-driven luciferase reporter – cell-based, luminescence, high throughput, counter-screen for SRC3 inhibitor project (AID 588794; in the data active = inhibition above about 30%); conditions: mammalian cells, at 3.6 µM, active compounds read high
# [4] = biological target: Serine protease HTRA1 (Homo sapiens) (UniProt Q92743); assay: confirming inhibition of human HTRA1 – biochemical, fluorescence polarization, confirmation (AID 540248;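 active = mean inhibition over three repeats above a set limit taken from the earlier primary screen, cut at about 37% in these data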;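 also: 0% = HTRA1 with DMSO and 100% = wells lacking HTRA1; inhibitors block probe binding so polarization drops and inhibition rises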); conditions: recombinant HTRA1, FP-rhodamine activity-based probe, at 5.96 µM, active compounds read high
# [5] = biological target: Nuclear receptor coactivator 1 (Homo sapiens) (UniProt Q15788); assay: NCOA1 GAL4-fusion reporter inhibition – cell-based, luminescence, quadruplicate, confirmation (AID 588820;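 active = mean inhibition above 46.68%, the untreated control wells mean plus 3 SD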;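 also: 0% = DMSO wells and 100% = gossypol 36 µM treated wells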); conditions: HEK293 GAL4-SRC1 luciferase reporter, at 3.6 µM, active compounds read high
# Sequence of Nuclear receptor coactivator 1 (Homo sapiens) (Q15788 whole entry, looked up, the tested form may be a part): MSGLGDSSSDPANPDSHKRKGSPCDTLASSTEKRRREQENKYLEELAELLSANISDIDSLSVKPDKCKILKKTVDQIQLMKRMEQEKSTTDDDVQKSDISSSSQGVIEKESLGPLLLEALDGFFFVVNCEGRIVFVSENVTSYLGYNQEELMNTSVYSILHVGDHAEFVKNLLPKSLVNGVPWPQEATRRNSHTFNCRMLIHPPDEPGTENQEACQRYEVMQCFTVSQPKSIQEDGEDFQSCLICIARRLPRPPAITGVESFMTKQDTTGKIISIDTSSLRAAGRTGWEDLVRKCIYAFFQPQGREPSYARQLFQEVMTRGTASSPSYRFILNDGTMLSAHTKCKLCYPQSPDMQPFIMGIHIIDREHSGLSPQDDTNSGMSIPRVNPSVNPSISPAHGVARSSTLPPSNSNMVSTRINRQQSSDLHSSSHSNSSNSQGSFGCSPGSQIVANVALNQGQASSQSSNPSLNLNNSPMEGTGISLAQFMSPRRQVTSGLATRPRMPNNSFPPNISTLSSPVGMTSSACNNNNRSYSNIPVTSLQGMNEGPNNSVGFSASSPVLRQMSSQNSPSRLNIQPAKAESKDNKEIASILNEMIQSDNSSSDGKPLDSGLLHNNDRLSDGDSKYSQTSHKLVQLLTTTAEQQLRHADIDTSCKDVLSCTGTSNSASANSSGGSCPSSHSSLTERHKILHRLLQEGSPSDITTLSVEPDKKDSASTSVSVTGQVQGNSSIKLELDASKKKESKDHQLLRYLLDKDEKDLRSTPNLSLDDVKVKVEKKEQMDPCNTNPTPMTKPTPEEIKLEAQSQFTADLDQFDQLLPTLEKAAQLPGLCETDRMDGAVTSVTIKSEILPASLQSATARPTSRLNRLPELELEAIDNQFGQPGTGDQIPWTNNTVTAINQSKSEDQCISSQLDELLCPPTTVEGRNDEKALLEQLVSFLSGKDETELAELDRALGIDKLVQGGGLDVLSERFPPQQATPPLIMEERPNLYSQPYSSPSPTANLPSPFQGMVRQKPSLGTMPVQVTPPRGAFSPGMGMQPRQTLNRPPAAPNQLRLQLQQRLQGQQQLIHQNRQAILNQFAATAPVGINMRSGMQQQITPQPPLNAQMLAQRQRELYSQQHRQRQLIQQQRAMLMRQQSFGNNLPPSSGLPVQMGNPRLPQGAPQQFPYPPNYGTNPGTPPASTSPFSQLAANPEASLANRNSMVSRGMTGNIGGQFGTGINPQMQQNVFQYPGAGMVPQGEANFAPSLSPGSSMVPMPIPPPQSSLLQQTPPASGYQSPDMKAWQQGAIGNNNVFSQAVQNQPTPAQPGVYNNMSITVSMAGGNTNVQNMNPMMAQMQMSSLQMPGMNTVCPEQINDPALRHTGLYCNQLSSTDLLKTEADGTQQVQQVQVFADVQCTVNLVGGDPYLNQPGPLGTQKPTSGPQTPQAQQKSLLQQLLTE
# [6] = repression of VP16-driven luciferase reporter – cell-based, luminescence, high throughput, counter-screen for SRC1 inhibitor project (AID 588824; in the data active = inhibition above about 25%); conditions: cell-based VP16 transactivation luciferase luminescence; at 3.6 µM; active compounds read high
# [7] = StAR promoter reporter inhibitors, counter-screen for LRH-1 inverse agonist project, cell-based, luminescence, high throughput (AID 651611; in the data active = inhibition above about 28%); conditions: StAR promoter luciferase reporter counterscreen, at 3.6 µM, active compounds read high
# [8] = biological target: Nuclear receptor subfamily 5 group A member 2 (Homo sapiens) (UniProt O00482); assay: NR5A2 activity suppression in reporter cells – cell-based, luminescence, confirmation (AID 651613; in the data active = inhibition above about 42%;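 also: HEK293T cells co-transfected with LRH-1 and StAR promoter luciferase reporter; 0% = vehicle wells and 100% = parental cells lacking receptor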); conditions: cell-based LRH-1 luciferase reporter, inverse agonism; at 3.6 µM; active compounds read high
# Sequence of Nuclear receptor subfamily 5 group A member 2 (Homo sapiens) (O00482 whole entry, looked up): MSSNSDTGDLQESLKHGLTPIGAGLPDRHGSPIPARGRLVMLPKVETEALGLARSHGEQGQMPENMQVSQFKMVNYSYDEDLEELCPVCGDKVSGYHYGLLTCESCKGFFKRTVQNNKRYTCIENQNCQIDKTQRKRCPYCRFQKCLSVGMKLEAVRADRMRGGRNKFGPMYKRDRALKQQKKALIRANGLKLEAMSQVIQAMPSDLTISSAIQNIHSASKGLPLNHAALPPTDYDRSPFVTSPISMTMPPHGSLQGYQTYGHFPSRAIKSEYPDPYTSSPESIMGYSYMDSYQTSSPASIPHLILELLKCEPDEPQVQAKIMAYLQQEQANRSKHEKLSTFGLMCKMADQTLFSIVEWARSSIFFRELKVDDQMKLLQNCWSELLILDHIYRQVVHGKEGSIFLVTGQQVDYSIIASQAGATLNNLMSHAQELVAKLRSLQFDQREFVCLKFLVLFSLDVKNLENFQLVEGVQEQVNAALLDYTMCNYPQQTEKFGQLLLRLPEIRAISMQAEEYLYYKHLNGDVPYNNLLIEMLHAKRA
# [9] = biological target: Steroidogenic factor 1 (Homo sapiens) (UniProt Q13285); assay: inverse agonism at SF1 nuclear receptor – cell-based, luminescence, high throughput, counter-screen for LRH-1 inverse agonist project (AID 651614; in the data active = inhibition above about 44%;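 also: cells cotransfected with StAR promoter reporter and SF1 expression vector; 0% = vehicle on cells with receptor and 100% = vehicle on cells lacking receptor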); conditions: cell-based SF1 luciferase reporter, at 3.6 µM, active compounds read high
# Sequence of Steroidogenic factor 1 (Homo sapiens) (Q13285 whole entry, looked up, the tested form may be a part): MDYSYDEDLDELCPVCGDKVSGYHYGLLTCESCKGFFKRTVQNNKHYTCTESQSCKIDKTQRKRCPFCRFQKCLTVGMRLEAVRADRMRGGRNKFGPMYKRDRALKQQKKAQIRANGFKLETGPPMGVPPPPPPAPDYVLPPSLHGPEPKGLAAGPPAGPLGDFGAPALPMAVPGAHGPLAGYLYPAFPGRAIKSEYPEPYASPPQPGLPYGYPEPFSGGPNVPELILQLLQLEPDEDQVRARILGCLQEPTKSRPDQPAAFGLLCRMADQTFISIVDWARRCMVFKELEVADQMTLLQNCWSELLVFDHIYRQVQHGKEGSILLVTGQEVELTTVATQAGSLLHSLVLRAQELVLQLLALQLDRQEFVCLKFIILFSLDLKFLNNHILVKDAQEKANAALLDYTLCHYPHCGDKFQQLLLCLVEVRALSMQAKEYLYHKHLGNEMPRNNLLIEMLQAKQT
# [10] = compounds suppressing VP16-driven luciferase signal – cell-based, luminescence, high throughput, counter-screen for LRH-1 inverse agonist project (AID 651615; in the data active = inhibition above about 33%); conditions: Gal4-VP16 luciferase reporter cells, at 3.6 µM, active compounds read high
# [11] = system: transactivating tegument protein VP16 (Human herpesvirus 1); assay: compounds suppressing VP16-driven luciferase signal – cell-based, luminescence, single concentration, counter-screen for SRC2 inhibitor project (AID 652007; in the data active = inhibition above about 36%); conditions: cell-based VP16 transactivation luciferase reporter, at 8.9 µM, active compounds read high
# [12] = biological target: Nuclear receptor coactivator 2 (Homo sapiens) (UniProt Q15596); assay: inhibition of GAL4-SRC2 driven luciferase expression – cell-based, luminescence, HEK293, triplicate, confirmation (AID 652008;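 active = mean inhibition above 46.5%, the solvent-only control mean plus 3 SD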;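 also: 0% = DMSO-treated cells and 100% = Gossypol at 36 µM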); conditions: HEK293 GAL4-SRC2 luciferase reporter, at 8.9 µM, active compounds read high
# Sequence of Nuclear receptor coactivator 2 (Homo sapiens) (Q15596 whole entry, looked up, the tested form may be a part): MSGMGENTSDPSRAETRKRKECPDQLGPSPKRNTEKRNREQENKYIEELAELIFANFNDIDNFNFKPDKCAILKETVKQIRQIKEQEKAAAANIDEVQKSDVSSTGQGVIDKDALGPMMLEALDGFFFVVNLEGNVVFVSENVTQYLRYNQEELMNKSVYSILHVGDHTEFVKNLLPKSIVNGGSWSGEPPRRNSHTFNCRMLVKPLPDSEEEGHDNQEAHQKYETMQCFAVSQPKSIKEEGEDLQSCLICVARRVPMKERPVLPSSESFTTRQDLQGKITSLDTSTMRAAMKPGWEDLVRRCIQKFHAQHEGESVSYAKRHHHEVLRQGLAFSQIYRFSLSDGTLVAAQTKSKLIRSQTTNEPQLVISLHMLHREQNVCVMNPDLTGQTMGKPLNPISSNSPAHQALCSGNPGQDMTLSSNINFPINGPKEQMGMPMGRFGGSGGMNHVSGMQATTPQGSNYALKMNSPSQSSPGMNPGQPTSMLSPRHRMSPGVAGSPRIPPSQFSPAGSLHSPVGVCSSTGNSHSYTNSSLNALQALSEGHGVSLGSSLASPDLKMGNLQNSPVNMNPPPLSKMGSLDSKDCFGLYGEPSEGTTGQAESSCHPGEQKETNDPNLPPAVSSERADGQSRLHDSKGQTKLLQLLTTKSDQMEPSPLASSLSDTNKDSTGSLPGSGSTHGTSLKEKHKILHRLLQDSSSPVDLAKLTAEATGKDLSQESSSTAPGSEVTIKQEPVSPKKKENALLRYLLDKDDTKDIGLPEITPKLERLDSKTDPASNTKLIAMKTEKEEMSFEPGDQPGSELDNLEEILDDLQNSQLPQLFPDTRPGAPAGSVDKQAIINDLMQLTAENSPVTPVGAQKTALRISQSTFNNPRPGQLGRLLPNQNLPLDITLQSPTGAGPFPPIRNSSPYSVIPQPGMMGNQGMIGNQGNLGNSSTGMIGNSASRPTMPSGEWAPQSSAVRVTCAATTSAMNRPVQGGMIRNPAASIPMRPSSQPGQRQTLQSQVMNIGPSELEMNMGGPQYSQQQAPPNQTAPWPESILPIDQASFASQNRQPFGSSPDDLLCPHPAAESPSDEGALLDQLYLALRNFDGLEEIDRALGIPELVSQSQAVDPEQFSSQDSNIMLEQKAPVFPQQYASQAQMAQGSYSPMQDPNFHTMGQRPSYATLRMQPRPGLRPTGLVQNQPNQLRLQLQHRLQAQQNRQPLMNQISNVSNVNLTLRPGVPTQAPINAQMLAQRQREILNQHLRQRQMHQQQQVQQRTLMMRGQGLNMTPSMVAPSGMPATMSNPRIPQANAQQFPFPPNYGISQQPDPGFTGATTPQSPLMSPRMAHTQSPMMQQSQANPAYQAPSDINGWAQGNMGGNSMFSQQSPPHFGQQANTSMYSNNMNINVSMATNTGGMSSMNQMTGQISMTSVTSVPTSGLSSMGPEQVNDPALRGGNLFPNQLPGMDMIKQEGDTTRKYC
# [13] = biological target: Glutathione S-transferase omega-1 (Homo sapiens) (UniProt P78417); assay: recombinant GSTO1 blockers, retest – biochemical, fluorescence polarization, triplicate, counter-screen for RBBP9 inhibitor project, confirmation (AID 2176;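 active = inhibition above the primary screen's cutoff, its mean inhibition plus 3 SD, cut at about 35% in these data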;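 also: loss of polarization as inhibitors block binding of rhodamine sulfonate ester activity probe; 0% = GSTO1 with DMSO and 100% = wells lacking GSTO1 enzyme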); conditions: recombinant GSTO1, probe fluorescence polarization; at 5.96 µM; active compounds read high
# Sequence of Glutathione S-transferase omega-1 (Homo sapiens) (P78417 whole entry, looked up): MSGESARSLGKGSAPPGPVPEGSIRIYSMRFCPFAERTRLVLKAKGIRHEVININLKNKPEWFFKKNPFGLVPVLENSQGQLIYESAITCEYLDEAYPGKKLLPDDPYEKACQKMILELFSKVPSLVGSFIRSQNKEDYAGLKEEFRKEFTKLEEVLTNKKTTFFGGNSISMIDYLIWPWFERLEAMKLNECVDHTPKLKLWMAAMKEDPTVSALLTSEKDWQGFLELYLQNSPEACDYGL
compound,measurement,setting,value
COc1cccc(/C=N/Nc2ccc([N+](=O)[O-])cn2)c1O,inhibition,[1],1.07%
same,inhibition,[2],48% (active)
same,inhibition,[3],10.2%
Cc1ccc(Nc2nc(-c3ccc(O)cc3O)cs2)nc1,inhibition,[1],34% (active)
same,inhibition,[4],50.7% (active)
O=C1C(Nc2ccccc2)=C/C(=N/S(=O)(=O)c2cccs2)c2ccccc21,inhibition,[1],35.5% (active)
same,inhibition,[2],79.7% (active)
same,inhibition,[3],59.4% (active)
same,inhibition,[5],44.6%
same,inhibition,[6],75.7% (active)
COc1ccc(OC)c2[nH]c(C(=O)N/N=C/c3ccccc3O)cc12,inhibition,[1],-0.45%
same,inhibition,[2],30.1%
same,inhibition,[3],39.2% (active)
COc1ccc(/C=N/NC(=S)Nc2ccccc2[N+](=O)[O-])cc1O,inhibition,[1],43.4% (active)
same,inhibition,[2],-21.4%
same,inhibition,[3],-47%
same,inhibition,[5],-91.8%
same,inhibition,[6],-70%
Nc1ccc2c(c1)C(=O)C(=O)c1ccccc1-2,inhibition,[1],36.4% (active)
same,inhibition,[2],96.7% (active)
same,inhibition,[3],95.3% (active)
same,inhibition,[5],87% (active)
same,inhibition,[6],93% (active)
same,inhibition,[7],98.5% (active)
same,inhibition,[8],110% (active)
same,inhibition,[9],98.9% (active)
same,inhibition,[10],99.1% (active)
same,inhibition,[11],97% (active)
same,inhibition,[12],98.8% (active)
O=c1c2ccccc2nc(N/N=C/c2c(O)ccc3ccccc23)n1O,inhibition,[1],43.9% (active)
same,inhibition,[2],55.4% (active)
same,inhibition,[3],78.8% (active)
same,inhibition,[5],20.9%
same,inhibition,[6],76.4% (active)
same,inhibition,[7],81.4% (active)
same,inhibition,[8],101% (active)
same,inhibition,[9],90.2% (active)
same,inhibition,[10],78.3% (active)
O=C(Nc1ccc(OC(F)(F)F)cc1)c1ccc2c(c1)no[n+]2[O-],inhibition,[1],61.4% (active)
same,inhibition,[4],69.4% (active)
same,inhibition,[11],-77.2%
same,inhibition,[12],-55.7%
COc1cccc2c1C(=O)c1c(O)c3c(c(O)c1C2=O)C[C@@](O)(C(=O)CO)C[C@@H]3O[C@H]1C[C@H](N)[C@H](O)[C@H](C)O1,inhibition,[1],36.3% (active)
same,inhibition,[2],49.7% (active)
same,inhibition,[3],87.7% (active)
COc1cccc(NC(=O)Nc2ccc3c(c2)N(C)C(=O)CS3)c1,inhibition,[1],9.42%
Cc1cc(C)c2[nH]c(O)c(N=NC3=NC(=O)CS3)c2c1,inhibition,[1],32% (active)
C=CCn1c(SCC(=O)N2CCCC2=O)nc2sc(CC)cc2c1=O,inhibition,[1],11.2%
Oc1ccc(/C=N/Nc2ccc(C(F)(F)F)cn2)c(O)c1,inhibition,[1],17.8%
COc1cccc(N2CCN(c3ncnc4c3[nH]c3ccc(F)cc34)CC2C)c1 (configuration not stated),inhibition,[1],26.7% (active)
same,inhibition,[2],95.2% (active)
same,inhibition,[3],93.4% (active)
same,inhibition,[5],86.7% (active)
same,inhibition,[6],91.8% (active)
same,inhibition,[7],93.4% (active)
same,inhibition,[8],108% (active)
same,inhibition,[9],97.8% (active)
same,inhibition,[10],97.2% (active)
same,inhibition,[11],95.4% (active)
same,inhibition,[12],99.5% (active)
Oc1ccc(N=Cc2ccc(-c3cccs3)s2)cc1,inhibition,[1],23.3%
Oc1ccccc1N=Nc1nc(-c2ccccc2)c(-c2ccccc2)[nH]1,inhibition,[1],-3.97%
same,inhibition,[2],81.4% (active)
same,inhibition,[3],76.4% (active)
same,inhibition,[5],76.5% (active)
same,inhibition,[6],71% (active)
same,inhibition,[7],86.9% (active)
same,inhibition,[8],98.3% (active)
same,inhibition,[9],84% (active)
same,inhibition,[10],65.3% (active)
CCCCn1c(NS(=O)(=O)c2ccccc2)c(S(=O)(=O)c2ccc(C)cc2)c2nc3ccccc3nc21,inhibition,[1],11.6%
same,inhibition,[7],15.2%
same,inhibition,[8],19.7%
same,inhibition,[9],24.9%
same,inhibition,[10],-6.99%
CCCOc1ccc(/C=N/NC(=S)Nc2ccccc2[N+](=O)[O-])c(O)c1,inhibition,[1],27.9% (active)
same,inhibition,[11],74.5% (active)
same,inhibition,[12],84% (active)
Fc1ccc2[nH]c3c(N4CCN(c5ccccc5)CC4)ncnc3c2c1,inhibition,[1],26.3% (active)
same,inhibition,[5],2.85%
same,inhibition,[6],15.6%
Cc1cccc(-n2c3nc(=O)[nH]c(=O)c-3cc3cc([N+](=O)[O-])ccc32)c1,inhibition,[1],50.6% (active)
same,inhibition,[7],20.4%
same,inhibition,[8],42.1% (active)
same,inhibition,[9],47.4% (active)
same,inhibition,[10],27.6%
c1coc(-c2nc3nc4ccccc4n3nc2-c2ccco2)c1,inhibition,[13],16.5%
COc1cccc(/C=N/NC(=O)c2cc3c(OC)ccc(OC)c3[nH]2)c1O,inhibition,[1],32.6% (active)
same,inhibition,[5],28.5%
same,inhibition,[6],29.7% (active)
same,inhibition,[11],-23.7%
same,inhibition,[12],28.4%
Nc1ccc2oc(-c3cc(Br)ccc3Cl)nc2c1,inhibition,[1],9.02%
same,inhibition,[7],-34.3%
same,inhibition,[8],45.4% (active)
same,inhibition,[9],32.9%
same,inhibition,[10],-44.9%
O=C1OC(Nc2cc(Br)cc3cccnc23)c2ccccc21 (configuration not stated),inhibition,[1],6.18%
same,inhibition,[7],16.4%
same,inhibition,[8],25.9%
same,inhibition,[9],31.6%
same,inhibition,[10],13.6%
